Source: PubChem BioAssay AID485353 (National Center for Advancing Translational Sciences (NCATS), 2010)
About 610 (0.18%) of roughly 330,000 compounds were called active. Roughly 2% stayed inconclusive and do not appear here. The entries come from a sample that favours actives as a whole. Unmarked numbers belong to inactive results. The call rests on the fitted dose curve.

Assay: qHTS of Yeast-based Assay for SARS-CoV PLP; further: nearly all actives have a fitted effect of over 55% in size; on activity, positive = growth rescue: 0% is about no effect
Conditions: S. cerevisiae expressing SARS-CoV PLpro; Potency: growth rescue; series mostly up to 32.9 µM; activity, positive = growth rescue: at the top concentration
Potency means the concentration at half of the fitted maximal effect.

SMILES | activity, positive = growth rescue | Potency
CSc1nc(-c2ccco2)nn1C(=O)c1ccccc1Cl | -2.37% | –
Cn1c(SCC(=O)NC2CCCCC2)nnc1-c1ccc(N)cc1 | 0.0296% | –
CC1(C)Cc2nc3sc4c(SCC(=O)NC(c5ccccc5)c5ccccc5)ncnc4c3cc2CO1 | 0.705% | –
Nc1ccc(Nc2cc(O)c3ncccc3c2)cc1 | 4.05% | –
COC(=O)CCc1sc(Nc2ccc(Br)cc2)nc1-c1ccc(OC)cc1 | -25.4% | –
COc1ccccc1N1CCN(C(CNC(=O)Oc2ccccc2)c2cccnc2)CC1 (stereo unspecified) | -2.51% | –
CC[C@]12c3[nH]c4cc(CCC(=O)N(C)C)ccc4c3CCN1C(=O)[C@@H](CC(=O)NCCCN(C)C)C[C@@H]2C(=O)N1CCN(C(=O)c2ccco2)CC1 | 14.8% | –
C=CCn1c(-c2sc(-c3ccccc3)nc2C)n[nH]c1=S | 5.03% | –
Cc1cc(C)c[n+](-c2nc3ccccc3nc2[N-]S(=O)(=O)c2cccs2)c1 | – | 11.2 µM (active)
O=C(CC1CCCCC1)NCc1ccco1 | -0.144% | –
O=C(CSC(=S)N1CCOCC1)c1ccccc1 | -10.4% | –
CC(=O)N1N=C(c2ccncc2)OC1(Cc1ccccc1)Cc1ccccc1 | 0.466% | –
Cc1ccc(SCC(=O)c2sc(-c3ccccc3)nc2C)cc1 | – | 3.55 µM (active)
C/C(=N\NC(=O)c1ccoc1C)c1ccccc1O | -15.6% | –
O=C(Cn1cnc2c(nnn2-c2ccccc2)c1=O)N1CCC(Cc2ccccc2)CC1 | 1.22% | –
CCc1nccn1CCC(=O)N1CCCC(N2CCN(c3ccccc3F)CC2)C1 (stereo unspecified) | 5.56% | –
CC(C)/C=N/NC(=O)c1cc(Br)ccc1O | – | 10 µM (active)
O=C(NN1C(=O)C2CCCCC2C1=O)c1ccco1 (stereo unspecified) | 1.51% | –
S=c1[nH]nc(-c2cccs2)n1/N=C/c1cn(-c2ccccc2)nc1-c1ccc(Cl)cc1 | 1.04% | –
COc1cccc(/C=N/NC(=O)c2[nH]nc3c2CCc2ccccc2-3)c1O | – | 6.31 µM (active)
CC(C#N)OC(=O)c1cccnc1SCC(=O)Nc1ccc2c(c1)OCO2 (stereo unspecified) | -0.388% | –
O=C(NN1C(=O)C2C(C1=O)C1C=CC2C12CC2)c1ccccc1Cl (stereo unspecified) | 0.328% | –
Cc1[nH]n(-c2ccccc2)c(=O)c1/C=N/NC(=O)c1ccoc1C | – | 2.51 µM (active)
COc1cccc(NC(=O)CN(C)C(C)C(=O)Nc2ccc(C#N)cc2)c1 (stereo unspecified) | 1.84% | –
C/C(=N\NC(=O)c1cccc([N+](=O)[O-])c1)c1cccnc1 | 1.13% | –
CC1(c2ccc(Cl)cc2Cl)NC(=O)N(CC(=O)Nc2cccnc2Cl)C1=O (stereo unspecified) | 0.863% | –

SMILES | activity, positive = growth rescue | Potency
CCOC(=O)c1c(/N=C/C2C(=O)CC(C)(C)CC2=O)sc(C)c1C | – | 3.16 µM (active)
O=C(CN1C(=O)NC2(CCCCCCC2)C1=O)NCc1ccc(F)cc1 | -2.13% | –
Cc1cc(NC(=O)CS(=O)(=O)c2cn(C)c3ccccc23)no1 | 4.32% | –
Cc1nc(-c2ccccc2)sc1C(=O)/C=C/N(C)C | -1.29% | –
CC1(C(=O)OCC(=O)Nc2ncc(Cl)cc2Cl)CC1(Cl)Cl (stereo unspecified) | -3.29% | –
CCN(CC)c1ccc(/C=N/NC(=O)c2cnccn2)c(O)c1 | 4.67% | –
O=C(Nc1ccc(C(=O)O)cc1)/C(=C/c1ccc([N+](=O)[O-])cc1)NC(=O)c1ccccc1 | 0.0593% | –
O=C(CN1C(=O)/C(=C/c2ccccc2F)Sc2ccccc21)NCc1cccnc1 | 1.48% | –
Cc1nc2ccccc2n1C(=O)N1CCOCC1 | 20.8% | –
Cc1nn2c(c1-c1ccccc1)N=C(c1ccco1)CC2c1ccccc1 (stereo unspecified) | -7.14% | –
O=C(CSc1cccc2cccnc12)N/N=C/c1cccnc1 | 2.68% | –
COc1cccc(CNC(=O)CN(C)S(=O)(=O)c2ccc3c(c2)c(=O)n(C)c(=O)n3C)c1 | – | 3.55 µM (active)
CCOc1c(Nc2cccc(Cl)c2)c(=O)c1=O | -0.74% | –
CCCC[C@]12Cc3cc(OC)c(OC)cc3C(O1)C1=C(CC3(CCCCC3)OC1=O)O2 | 5.12% [at 6.58 µM] | –
COc1cc(/C=N/NC(=O)c2ccoc2C)ccc1OCCN1CCCCC1 | -3.16% | –
O=C(Oc1cccc(N2C(=O)C3C4c5ccccc5C(c5ccccc54)C3C2=O)c1)c1ccco1 (stereo unspecified) | 17.8% | –
Cc1ccc(C(=O)COC(=O)CCN2C(=O)C3C4CCC(C4)C3C2=O)cc1C (stereo unspecified) | -3.46% | –
Cc1ccccc1OCc1nnc(SCC(=O)N2c3ccccc3Sc3ccc(Cl)cc32)o1 | -4.39% | –
CCc1cccc(NC(=O)COC(=O)c2cc(=O)c3ccccc3o2)c1 | -5.39% | –
CCOc1cccc(-c2nnc(SCC(=O)NC3CC3)n2C)c1 | -1.58% | –
COC(=O)c1scc(C)c1NC(=O)CSc1ccc(Cl)cc1 | – | 0.708 µM (active)
O=C(OCC1O[C@@H](OC(=O)c2cc(O)c(O)c(O)c2)[C@@H](OC(=O)c2cc(O)c(O)c(O)c2)[C@@H](OC(=O)c2cc(O)c(O)c(O)c2)[C@@H]1OC(=O)c1cc(O)c(O)c(O)c1)c1cc(O)c(O)c(O)c1 (stereo partly specified) | – | 5.62 µM (active)
C=CCNC(=O)/C(=C\c1cccc([N+](=O)[O-])c1)NC(=O)c1ccccc1 | -8.39% | –
CCN1C(=O)[C@@H]2[C@@H](c3ccc(-c4ccccc4)cc3)N3CCCC[C@@]3(C(=O)OC)[C@@H]2C1=O | -2.04% | –
COc1ccc(CNC(=O)c2c[nH]c3c(OC)cc(OC)cc3c2=O)cc1 | 2.43% | –
